Rows were chosen to be rich in hits. Some 1.2% of all compounds tested hit in one or more screens of this group.
VDR inh: Inhibitors of the vitamin D receptor (VDR): qHTS. Vitamin D3 receptor (Homo sapiens), P11473. VDR-SRC2-3 peptide fluorescence polarization, 2 h. Potency, µM, for inactives: max response, negative = inhibition, usual class: inhibitors. actives 0.93% (n = 400,000). AID 504847, 2011; also: % is scaled to controls: 0 for no effect and ±100 for the full control effect
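The screen uses fluorescence polarization to detect compounds that interfere with recruitment of the SRC2-3 coactivator peptide to VDR; plates are read after 2 h at room temperature.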
EPAC2 antag: qHTS for Antagonist of cAMP-regulated guanine nucleotide exchange factor 2 (EPAC2): primary screen; EPAC2 GEF exchange of Rap1B-BODIPY-GDP, fluorescence; actives 0.18% (n = 360,000); AID 720708, 2013; Potency, µM (highest dose often 114 µM), for the others: at the top dose activity, negative = inhibition, usual class: inhibitors; also: % is scaled to controls: 0 for no effect and ±100 for the full control effect; nearly all actives have a fitted effect of over 45% in size
EPAC2 agonist: qHTS for Agonist of cAMP-regulated guanine nucleotide exchange factor 4 (EPAC2): primary screen; Potency, µM (highest dose often 154 µM), inactives show top-dose activation, most hits filed as activators; AID 720711, 2013; EPAC2 activation, biochemical qHTS; response scale: 100% = 6.5 mM cAMP response; Rap guanine nucleotide exchange factor 4 (Homo sapiens), Q8WZA2; actives 0.079% (n = 360,000); also: nearly all actives have a fitted effect of over 50% in size
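Nucleotide exchange monitored as fluorescence drop when BODIPY-GDP leaves Rap1B. Reaction: 100 nM EPAC2, 250 nM RAP1B-BODIPY-GDP, 50 uM GDP, room temperature, kinetic read over 30 min. Activity expressed relative to 6.5 mM cAMP.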
USP1-UAF1 inh: Inhibitors of USP1/UAF1: Primary Screen | actives 0.23% (n = 390,000) | Potency, µM (highest dose often 57.1 µM), for the others: at the top dose activity change, negative = inhibition, hits mostly inhibitors | AID 743255, 2014 | Ubiquitin carboxyl-terminal hydrolase 1 (Homo sapiens), O94782 | recombinant USP1/UAF1, Ub-Rhodamine cleavage fluorescence; also: % is scaled to controls: 0 for no effect and ±100 for the full control effect; nearly all actives have a fitted effect of over 60% in size
Target sequence (O94782 whole entry, looked up): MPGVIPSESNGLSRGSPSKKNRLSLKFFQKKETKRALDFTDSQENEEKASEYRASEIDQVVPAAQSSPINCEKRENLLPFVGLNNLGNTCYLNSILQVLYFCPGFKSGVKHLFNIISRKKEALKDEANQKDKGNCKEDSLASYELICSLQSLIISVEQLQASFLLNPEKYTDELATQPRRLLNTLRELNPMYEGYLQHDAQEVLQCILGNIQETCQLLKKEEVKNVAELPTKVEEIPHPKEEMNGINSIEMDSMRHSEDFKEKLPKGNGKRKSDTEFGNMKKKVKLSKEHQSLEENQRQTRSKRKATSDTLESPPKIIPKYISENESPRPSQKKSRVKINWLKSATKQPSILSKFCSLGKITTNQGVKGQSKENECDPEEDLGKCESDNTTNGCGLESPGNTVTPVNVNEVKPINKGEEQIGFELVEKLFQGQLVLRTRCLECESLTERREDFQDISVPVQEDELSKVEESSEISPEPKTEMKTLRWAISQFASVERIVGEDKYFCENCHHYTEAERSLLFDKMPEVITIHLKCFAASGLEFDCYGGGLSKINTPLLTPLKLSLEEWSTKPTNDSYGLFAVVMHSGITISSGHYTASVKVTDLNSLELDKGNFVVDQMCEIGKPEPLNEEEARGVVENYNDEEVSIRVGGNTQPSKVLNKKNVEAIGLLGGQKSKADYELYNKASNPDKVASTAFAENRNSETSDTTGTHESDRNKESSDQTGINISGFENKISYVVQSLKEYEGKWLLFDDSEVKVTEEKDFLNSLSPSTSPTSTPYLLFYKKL
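USP1/UAF1 complex at 1 nM was preincubated with compound for 15 min at room temperature, then Ub-Rho substrate (150nM final) was added. Fluorescence (480/540 nm) was read kinetically, 6 reads every 60 seconds.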
EPAC1 ag: qHTS for Agonist of cAMP-regulated guanine nucleotide exchange factor 3 (EPAC1): primary screen; Rap guanine nucleotide exchange factor 3 (Homo sapiens), O95398; EPAC1 agonist qHTS, biochemical assay; response scale: 100% = response to 6.5 mM cAMP; Potency, µM (top dose mostly 154 µM), without a hit: at the top dose activation, actives largely listed as activators; actives 0.073% (n = 360,000); AID 720707, 2013; also: nearly all actives have a fitted effect of over 60% in size
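Fluorescent GDP-exchange assay: 100 nM EPAC1 with 250 nM Rap1B preloaded with BODIPY-GDP and 50 uM GDP; compounds tested as concentration series, 5 min at room temperature, then read every 5 min for 30 min (ex 480/em 540 nm); normalized to 6.5 mM cAMP.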
EPAC1 antagonist: qHTS for Antagonist of cAMP-regulated guanine nucleotide exchange factor 3 (EPAC1): primary screen. Potency, µM (highest dose often 115 µM), without a hit: top-dose activity change, negative = inhibition, most hits filed as inhibitors. Rap guanine nucleotide exchange factor 3 (Homo sapiens), O95398. actives 0.14% (n = 360,000). AID 720709, 2013. EPAC1 GEF assay, Rap1b-BODIPY-GDP exchange fluorescence;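 also: plate controls were vehicle for no effect and positive control for full effect; nearly all actives have a fitted effect of over 50% in size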
Numbers without * were called inactive; ? = inconclusive; . = no result shown; [ ] = dose if it differs, or a comment. Calls follow the shape of the dose curve; as a rule, active = well fitted curve in the direction sought with a large enough effect; inconclusive = small, poorly fitted or top-dose-only effect, or another doubt; inactive = no such curve, though single readings can be large; an effect the other way counts as inactive or inconclusive. Potency is read from the fitted curve at half-maximal effect.

SMILES	VDR inh	EPAC2 antag	EPAC2 agonist	USP1-UAF1 inh	EPAC1 ag	EPAC1 antagonist
Cc1ccc(C)c(OC2=NS(=O)(=O)c3ccccc32)c1	-17%	5%	9%	-21%	12%	-5%
Cc1ccc(Nc2c(-c3ccc(C)o3)nc3cnccn23)cc1	71µM*	-22%	9%	-25%	-3%	-1%
CCOC(=O)CC(=O)CSc1nc(-c2cccnc2)cc(C)c1C#N	-1%	0%	-3%	-7%	14%	-15%
Cc1ccc(NC(=S)NNC(=S)Nc2ccc(C)cc2C)cc1	45µM*	4%	-3%	-6%	6%	-14%
NC(C(=O)O)c1cccc(O)c1 (stereo unspecified)	13%	.	.	.	.	.
CN(C(=O)c1ccoc1)c1ccccc1I	-11%	.	.	.	.	.
COc1ccc(C#Cc2c[nH]c(=O)c3cncnc23)cc1OC	-21%	.	.	.	.	.
Cc1ccc(NC(=S)c2ccncc2)c(C)c1	35µM*	7%	7%	-20%	15%	-21%
CCOC(=O)c1c(-c2ccsc2)csc1N	-29%	18%[57.1 µM]	-1%	0%	3%	6%
Cc1ccc(COc2ccsc2-c2n[nH]c(=S)n2C)cc1	-13%	5%	4%	-19%	25%	-7%
CC(C)[C@H](N)C(=O)N[C@@H](CCC(N)=O)C(=O)NCC(=O)N[C@@H](CCC(=O)O)C(=O)N[C@@H](CCC(=O)O)C(=O)N[C@@H](CO)C(=O)N[C@@H](CC(N)=O)C(=O)N[C@@H](CC(=O)O)C(=O)N[C@@H](CCCCN)C(=O)O	3%	.	.	.	.	.
Cn1nc(C(F)(F)F)cc1Oc1ncc(C(F)(F)F)cc1Cl	1.4µM*	2%	2%	-2%	-6%	-1%
CCOc1cc(S(=O)(=O)N(CC)CC)ccc1F	-10%	2%	0%	-10%	3%	-10%
CCc1nc2c(OCc3ccc(C(F)(F)F)cc3)cccn2c1N(C)C(=O)c1ccc(OC)cc1	.	18µM*	1%	.	-4%	-20%
O=C1CCc2cc(NS(=O)(=O)c3ccc([N+](=O)[O-])cc3)cc3c2N1CC3	12%	10%	5%	-7%	79µM*	-8%
CN(C)C(=O)NC1CCCCCCC1	3%	.	.	.	.	.
CCOC(=O)c1c(NC(=O)COc2ccccc2Br)sc2c1CCCCC2	89µM*	.	.	12%	.	.
O=C1NC(=S)SC1=Cc1ccccc1Br	?	40µM*	5%	-23%	1%	32µM*
S=C(Nc1cc(Cl)ccc1Cl)Nn1cnnc1	79µM*	1%	5%	-7%	-5%	12%
COC(=O)CCC(=O)OC1(C)C(=O)C2=CN(CCCOC(C)C)C(c3ccc(OC)cc3)=CC2=C(Br)C1=O (stereo unspecified)	?	10%	-6%	28µM*	-9%	9%
Cc1ccsc1CN(C)c1ncnc2ccc(-c3ccoc3)cc12	.	?	7%	.	12%	-24%
Cc1ccc(NC(=O)Cn2c(=O)n(CCCCC(=O)NCc3ccc4c(c3)OCO4)c(=O)c3ccccc32)cc1	-2%	.	.	-27%	.	.
CCOC(=O)c1c(C)sc(-c2c(-c3cccc(Cl)c3)[nH]c3c2c(=O)n(C)c(=O)n3C)c1O	-13%	.	.	16µM*	.	.
CCS(=O)(=O)c1ncc(Cl)c(C(=O)Nc2ccc(C)cc2)n1	16µM*	-20%	0%	-27%	-6%	?
COc1ccc(CC2=C(O)c3ccccc3C(=O)C2=O)cc1	?	-9%	-3%	-25%	-4%	-7%
SMILES	VDR inh	EPAC2 antag	EPAC2 agonist	USP1-UAF1 inh	EPAC1 ag	EPAC1 antagonist
N#CC1=C2SCN(c3ccc(F)cc3)CN2C(=O)CC1c1cccc(F)c1 (stereo unspecified)	?	4%	6%	-12%	-3%	-17%
O=c1[nH]c(Nc2ccccc2Cl)cc2ccccc12	0%	7%	2%	14µM*	-2%	7%
C/C(C/C(C)=C1/SC(=S)NC1=O)=C1\SC(=S)NC1=O	?	?	14%	?	-3%	20µM*
CC(O)(c1ccc(Cl)cc1)c1ccc(Cl)cc1	-9%	.	.	.	.	.
CN(C)CCCN1C(=O)c2cccc3c(Br)ccc(c23)C1=O	-12%	1%	1%	-28%	3%	8%
CN(C)C(=O)c1ccc(-c2nccc(-n3ccnc3)n2)cc1	2%	.	.	.	.	.
